Compounds with a hit are over-represented: about 9.2% of the library has one in this group of screens.
SMN2 splice up: qHTS Assay for Enhancers of SMN2 Splice Variant Expression; HEK293 SMN2-luciferase splicing reporter, luminescence, 30-36 h; actives 2.8% (n = 210,000); Potency, µM (top dose mostly 46.1 µM), for inactives: at the top dose activity change, positive = activation, actives largely listed as activators; note: % of control where 0% means no effect; nearly all actives have a fitted effect of over 55% in size
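qHTS luciferase splicing reporter: luminescence rises when SMN2 exon 7 is included in transfected HEK293 cells. Compound exposure lasted 30-36 h at 37C, with 4.5 mM final sodium butyrate as control, followed by a ONE-Glo read.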
ELG1 genotox: qHTS screen for small molecules that induce genotoxicity in human embryonic kidney (HEK293T) cells expressing luciferase-tagged ELG1; Potency, µM (top dose mostly 46 µM), for the others: top-dose activity change, positive = activation, most hits filed as activators; HEK293T ELG1-luciferase reporter, luminescence, 16 h; actives 1.3% (n = 330,000); note: % of control where 0% means no effect; nearly all actives have a fitted effect of over 60% in size
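DMSO vehicle served as control against compound-treated ELG1-luciferase HEK293T cells; exposure lasted 16 hr at 37 °C and 5% CO2, followed by ONE-Glo luminescence detection after 30 min.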
ELG1 DNA repair: qHTS screen for small molecules that inhibit ELG1-dependent DNA repair in human embryonic kidney (HEK293T) cells expressing luciferase-tagged ELG1; actives 2.3% (n = 330,000); HEK293T ELG1-luciferase reporter, luminescence, 16 h; DNA damage induced by 5-fluorouridine; Potency, µM (top dose mostly 46.1 µM), for the others: at the top dose activity change, negative = inhibition, actives largely listed as inhibitors; note: % is set by controls: 0 for no effect and ±100 for the full control effect; nearly all actives have a fitted effect of over 55% in size
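HEK293T cells expressing luciferase-tagged ELG1 (2,000/well) received 5-Fluorouridine plus compound or DMSO for 16 hr at 37 °C. Luciferase was read by ONE-Glo luminescence after 30 min at room temperature.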
FLuc modulator: qHTS profiling assay for firefly luciferase inhibitor/activator using purifed enzyme and Km concentrations of substrates (counterscreen for miR-21 project). actives 6.9% (n = 360,000). AID 588342, 2011. purified FLuc, Km substrates, luminescence inhibition. Luciferin 4-monooxygenase (Photinus pyralis), P08659. Potency, µM (series often up to 57.5 µM), without a hit: at the highest dose activity change, negative = inhibition, usual class: inhibitors;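 note: plate controls were vehicle for no effect and reference inhibitor for full effect; nearly all actives have a fitted effect of over 55% in size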
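Purified P. pyralis luciferase, 10 nM final, with Km-level 10 uM D-luciferin and 10 uM ATP in 50 mM Tris acetate pH 7.5, 10 mM Mg acetate, 0.01% Tween-20, 0.05% BSA; 6-point qHTS titration about 60 µM downward; luminescence read.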
Rab9 prom act: qHTS Assay for Rab9 Promoter Activators | Huh7 Rab9 promoter-luciferase reporter, luminescence, 24 h | Potency, µM (series often up to 9.22 µM), inactives show at the highest dose activation, negative = inhibition, hits mostly activators | actives 2.8% (n = 320,000) | AID 485297, 2010; note: % of control where 0% means no effect; nearly all actives have a fitted effect of over 60% in size
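Luminescence read-out: Huh7 cells stably expressing Rab9-luciferase, treated 24 h with compound at 37 °C, then lysed with luciferase reagent for 10 min at ambient before reading.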
NPC1 prom act: qHTS Assay for NPC1 Promoter Activators; Potency, µM (series often up to 9.22 µM), inactives show at the highest dose activation, hits mostly activators; AID 485313, 2010; actives 2.4% (n = 320,000); Huh7 NPC1 promoter luciferase reporter, 24 h; note: % of control where 0% means no effect; nearly all actives have a fitted effect of over 60% in size
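Readout is luciferase luminescence, reflecting NPC1 promoter activation in stably transfected Huh7 cells after 24 h compound exposure at 37 °C in reduced-serum medium with 10% FBS.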
ELG1 FLuc counter: qHTS screen for small molecules that inhibit ELG1-dependent DNA repair: Hit Confirmation in Cell-Based Luciferin Assay | cell-free firefly luciferase luminescence counter-screen, ViewLux | actives 3% (n = 350) | Potency, µM (doses to about 46.1 µM), for inactives: top-dose activity change, negative = inhibition, actives largely listed as inhibitors | shares compounds with ELG1 DNA repair; note: % is set by controls: 0 for no effect and ±100 for the full control effect
ELG1-Luc inh: HTS assay for small molecules that inhibit ELG1-dependent DNA repair in human embryonic kidney (HEK293T) cells expressing luciferase-tagged ELG1: Hit Confirmation. Potency, µM (top dose mostly 46.1 µM), inactives show top-dose activity change, negative = inhibition, usual class: inhibitors. HEK293T ELG1-luciferase levels, luminescence; cells co-treated with 5-fluorouridine. actives 68% (n = 670). shares compounds with ELG1 DNA repair; note: % is set by controls: 0 for no effect and ±100 for the full control effect; nearly all actives have a fitted effect of over 55% in size
Target sequence (Q96QE3 whole entry, looked up): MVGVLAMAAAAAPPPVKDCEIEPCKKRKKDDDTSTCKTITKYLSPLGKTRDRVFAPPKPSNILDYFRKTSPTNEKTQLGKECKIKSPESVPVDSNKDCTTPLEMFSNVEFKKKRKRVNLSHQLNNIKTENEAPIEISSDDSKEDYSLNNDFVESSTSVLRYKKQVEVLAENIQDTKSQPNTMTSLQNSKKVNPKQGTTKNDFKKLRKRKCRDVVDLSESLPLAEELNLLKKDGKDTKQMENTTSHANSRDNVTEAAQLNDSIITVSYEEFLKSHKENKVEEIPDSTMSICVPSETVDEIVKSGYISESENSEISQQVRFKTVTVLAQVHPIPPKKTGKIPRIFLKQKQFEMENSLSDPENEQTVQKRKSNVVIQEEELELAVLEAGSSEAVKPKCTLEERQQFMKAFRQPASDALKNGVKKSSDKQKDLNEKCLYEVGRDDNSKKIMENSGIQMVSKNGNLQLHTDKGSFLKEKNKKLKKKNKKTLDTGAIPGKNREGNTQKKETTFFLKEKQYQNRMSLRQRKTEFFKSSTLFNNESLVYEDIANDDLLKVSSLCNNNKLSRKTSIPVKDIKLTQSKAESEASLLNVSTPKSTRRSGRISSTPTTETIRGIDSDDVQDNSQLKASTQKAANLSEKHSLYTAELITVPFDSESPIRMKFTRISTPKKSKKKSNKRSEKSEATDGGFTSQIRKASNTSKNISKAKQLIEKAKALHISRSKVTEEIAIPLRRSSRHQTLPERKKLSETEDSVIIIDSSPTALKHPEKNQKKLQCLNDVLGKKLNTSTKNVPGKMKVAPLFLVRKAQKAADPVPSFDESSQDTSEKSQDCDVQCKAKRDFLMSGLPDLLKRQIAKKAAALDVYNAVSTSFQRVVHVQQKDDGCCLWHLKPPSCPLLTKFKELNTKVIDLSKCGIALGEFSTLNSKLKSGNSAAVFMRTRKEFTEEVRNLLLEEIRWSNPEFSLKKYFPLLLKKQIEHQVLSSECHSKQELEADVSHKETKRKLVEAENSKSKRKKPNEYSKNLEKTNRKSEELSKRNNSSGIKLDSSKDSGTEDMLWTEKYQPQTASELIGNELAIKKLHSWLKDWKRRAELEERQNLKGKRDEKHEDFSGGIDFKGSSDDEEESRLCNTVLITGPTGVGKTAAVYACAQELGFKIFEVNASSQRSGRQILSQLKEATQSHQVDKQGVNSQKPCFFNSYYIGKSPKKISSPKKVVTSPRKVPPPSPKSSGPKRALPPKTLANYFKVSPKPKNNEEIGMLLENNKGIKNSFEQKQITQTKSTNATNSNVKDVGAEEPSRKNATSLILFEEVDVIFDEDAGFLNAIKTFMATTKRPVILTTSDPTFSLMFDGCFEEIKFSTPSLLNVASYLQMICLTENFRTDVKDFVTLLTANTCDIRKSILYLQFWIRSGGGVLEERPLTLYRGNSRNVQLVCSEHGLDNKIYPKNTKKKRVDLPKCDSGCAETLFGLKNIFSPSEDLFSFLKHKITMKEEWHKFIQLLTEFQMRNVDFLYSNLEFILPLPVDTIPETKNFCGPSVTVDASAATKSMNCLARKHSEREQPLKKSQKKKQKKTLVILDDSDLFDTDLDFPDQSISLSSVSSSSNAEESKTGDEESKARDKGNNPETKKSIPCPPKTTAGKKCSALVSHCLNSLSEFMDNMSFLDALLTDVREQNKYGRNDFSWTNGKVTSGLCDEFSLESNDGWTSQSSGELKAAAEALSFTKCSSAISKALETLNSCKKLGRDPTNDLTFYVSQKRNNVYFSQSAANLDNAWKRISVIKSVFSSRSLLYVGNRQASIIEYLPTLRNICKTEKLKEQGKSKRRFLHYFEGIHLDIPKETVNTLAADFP
ELG1-Luc MMS: inhibits ELG1-dependent repair under MMS stimulation in HEK293T cells; Potency, µM (highest dose often 46.1 µM), for the others: top-dose activity change, negative = inhibition, hits mostly inhibitors; shares compounds with ELG1 DNA repair; HEK293T luciferase-tagged ELG1 level, MMS stimulated; actives 53% (n = 670); note: % is set by controls: 0 for no effect and ±100 for the full control effect; nearly all actives have a fitted effect of over 60% in size
ELG1 5FU viab: qHTS screen for small molecules that inhibit ELG1-dependent DNA repair: Hit Confirmation with 5FU Viability | shares compounds with ELG1 DNA repair | cell viability with 5-FU, ELG1-dependent repair | Potency, µM (series often up to 46.1 µM), for inactives: at the top dose activity change, negative = viability loss, most hits filed as cytotoxic | 670 tested, under 10 active;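 note: ELG1-luc HEK293T cells cotreated with 5-fluorouridine at 10 µM final; viability measured 16 h after compound addition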
ELG1 MMS cell: qHTS screen for small molecules that inhibit ELG1-dependent DNA repair: Hit Confirmation with MMS Viability; actives 33% (n = 670); Potency, µM (titrated, usually from 46.1 µM), inactives show at the highest dose activity change, negative = viability loss, usual class: cytotoxic; Cell viability with MMS, ELG1-dependent DNA repair; shares compounds with ELG1 DNA repair;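 note: ELG1-luc HEK293T cells co-treated with 10 µM MMS; viability read 16 h after compound addition; % is set by controls: 0 for no effect and ±100 for the full control effect; nearly all actives have a fitted effect of over 60% in size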
Cell viab unstim: qHTS screen for small molecules that inhibit ELG1-dependent DNA repair: Hit Confirmation with Unstimulated Viability Assay | shares compounds with ELG1 DNA repair | actives 8% (n = 900) | cell viability counter-screen, unstimulated, luminescence | Potency, µM (series often up to 45.9 µM), inactives show at the top dose activity change, negative = loss of viability, actives largely listed as cytotoxic;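 note: compound exposure lasted 16 hours before reading; % is set by controls: 0 for no effect and ±100 for the full control effect; nearly all actives have a fitted effect of over 55% in size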
FLuc biochem: qHTS screen for small molecules that inhibit ELG1-dependent DNA repair: Hit Confirmation in Biochemical Luciferin Assay; shares compounds with ELG1 DNA repair; purified firefly luciferase, luminescence counter-screen; Potency, µM (highest dose often 57.5 µM), without a hit: at the highest dose activity, negative = inhibition, most hits filed as inhibitors; actives 10% (n = 350); AID 624253, 2012; note: % is set by controls: 0 for no effect and ±100 for the full control effect
An asterisk follows results filed as active. Calls come from the whole dose curve; as a rule, active = well fitted curve in the direction sought with a large enough effect; inconclusive = small, poorly fitted or top-dose-only effect, or another doubt; inactive = no such curve, though single readings can be large; an effect the other way counts as inactive or inconclusive. Potency is the fitted concentration of half-maximal effect.

COc1nc(Nc2nc3ccccc3c(=O)[nH]2)nc2ccc(C)cc12 was read as ELG1 genotox -8.1%, ELG1 DNA repair 4.61µM*, FLuc modulator -2.4%, Rab9 prom act -30.4%, NPC1 prom act -34.5%, ELG1-Luc inh 2.23µM*, ELG1-Luc MMS 3.15µM*, ELG1 5FU viab inconclusive, ELG1 MMS cell 7.1% and Cell viab unstim -4.8%.
Screening CC(=NNC(=O)c1cccs1)c1ccc2c(c1)OCCO2 returned ELG1 genotox 16.4µM*, ELG1 DNA repair inconclusive and Cell viab unstim inconclusive.
Screening Cc1cccc(C(=O)Nc2ccc(-c3nc4ccccc4s3)cc2Cl)c1 returned FLuc modulator -6.2%.
CCCCCn1c2c(c(=N)c3ccccc31)CCC2 was read as ELG1 genotox -18.2%, ELG1 DNA repair 5.17µM*, FLuc modulator -1.6%, Rab9 prom act -39.9%, NPC1 prom act -34.8%, ELG1 FLuc counter inconclusive, ELG1-Luc inh 1.99µM*, ELG1-Luc MMS 2.23µM*, ELG1 5FU viab -16.0%, ELG1 MMS cell 2.81µM*, Cell viab unstim inconclusive and FLuc biochem 3.0%.
For COc1ccc(-c2cc(-c3ccc(C)cc3)nc(SCc3nnc(-c4ccccc4)o3)c2C#N)cc1OC the results were SMN2 splice up -48.1%, ELG1 genotox 5.9%, ELG1 DNA repair 2.91µM*, FLuc modulator -2.0%, Rab9 prom act -3.8%, NPC1 prom act -3.1%, ELG1 FLuc counter -1.0%, ELG1-Luc inh 3.15µM*, ELG1-Luc MMS -11.7%, ELG1 5FU viab inconclusive, ELG1 MMS cell 13.0%, Cell viab unstim -2.7% and FLuc biochem 0.4%.
Screening Cc1ccccc1OCc1nnc(SCC(=O)Nc2ccc3c(c2)oc2ccccc23)n1C returned SMN2 splice up inconclusive, ELG1 genotox inconclusive, ELG1 DNA repair 0.0%, FLuc modulator -12.9%, Rab9 prom act 27.9% and NPC1 prom act 23.8%.
`COc1ccc2nc(N(Cc3cccnc3)C(C)=O)sc2c1` gave FLuc modulator -11.7%.
For COc1ccc(CCNC(=O)CCCn2c(=O)c3ccccc3n(CC(=O)Nc3ccc(C)cc3Cl)c2=O)cc1OC the results were SMN2 splice up 36.9% and FLuc modulator 0.9%.
Screening CCCCC/C=C\C[C@@H](O)/C=C/C=C\CCC(=O)O returned SMN2 splice up -1.0%.
`CC1CCc2nc(NC(=O)c3ccc(S(=O)(=O)N4CCCc5ccccc54)cc3)sc2C1` (configuration not stated) gave ELG1 genotox -2.6%, ELG1 DNA repair 2.91µM*, FLuc modulator 2.7%, Rab9 prom act -31.2%, NPC1 prom act -20.7%, ELG1-Luc inh inconclusive, ELG1-Luc MMS 2.5µM*, ELG1 5FU viab 7.6%, ELG1 MMS cell 2.81µM* and Cell viab unstim inconclusive.
`COCCNC(=O)NC(=O)CN1CCCc2ccccc21` gave SMN2 splice up -8.3%, ELG1 genotox -7.2%, ELG1 DNA repair 2.8%, FLuc modulator 3.0%, Rab9 prom act -1.8% and NPC1 prom act 1.0%.

High-throughput results: PubChem, National Center for Advancing Translational Sciences (NCATS)
